The list is not random: actives were taken first. Their share in the collection is about 4.6%.
TRHR enhancer – allosteric enhancers of human TRH receptor | P34981 | TRHR cells, fluo-8 calcium fluorescence, EC20 TRH enhancement | enhancement, % at 2 µM | actives 0.66% (n = 360,000); in the data active = enhancement above about 30%
Target sequence (P34981 whole entry, looked up): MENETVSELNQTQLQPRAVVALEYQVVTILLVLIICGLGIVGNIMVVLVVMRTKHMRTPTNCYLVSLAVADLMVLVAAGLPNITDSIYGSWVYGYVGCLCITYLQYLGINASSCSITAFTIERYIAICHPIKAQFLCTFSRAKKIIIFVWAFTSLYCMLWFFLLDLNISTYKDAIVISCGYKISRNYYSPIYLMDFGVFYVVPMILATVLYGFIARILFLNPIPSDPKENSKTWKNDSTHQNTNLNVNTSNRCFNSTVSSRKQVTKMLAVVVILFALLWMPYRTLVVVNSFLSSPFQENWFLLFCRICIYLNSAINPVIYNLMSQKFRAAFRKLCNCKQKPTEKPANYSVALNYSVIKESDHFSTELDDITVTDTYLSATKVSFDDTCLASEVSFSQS
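TRHR-expressing cells loaded with fluo-8 calcium dye were read kinetically (ex 480/em 530) during compound addition, then stimulated with an EC20 of TRH (10 nM final). Enhancement of the Gq-mediated intracellular calcium response was scored.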
D1 ag – agonists of human D1 dopamine receptor; activation, % at 2 µM; HEK293 T-REx D1 cells, calcium flux, agonist mode; actives 1% (n = 360,000); AID 504660
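Agonism was scored from calcium flux recorded over 180 s (1 read/s) after pintool compound addition, following a 10-cycle baseline. Cells were inducible force-coupled HEK293 TREx D1, plated overnight at 30 C and loaded with no-wash calcium dye.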
D1 potentiator – human D1 dopamine receptor positive modulation; P21728; HEK293 TREx D1 cells, calcium flux, dopamine EC20 potentiation; potentiation, % at 10 µM; actives 0.036% (n = 360,000); in the data active = potentiation above about 30%
Epigenetic reg – derepresses silenced GFP reporter in murine cells; murine LDR cells, GFP reporter derepression, 30 h; Potency, µM (doses to about 53.9 µM), most hits filed as activators; actives 0.2% (n = 280,000); active = well fitted activation curve with a large enough effect; inconclusive = small, poorly fitted or top-dose-only effect; also: nearly all actives have a fitted effect of over 60% in size
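Readout is the number of GFP-expressing murine LDR cells, counted by cytometry following washing. Cells were treated with compound for 30 h at 37 C; the stably integrated CMV-GFP locus is normally silent.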
TRHR ag – activates the human TRH receptor; P34981; TRHR cells, calcium flux fluo-8, FDSS agonist mode; activation, % at 2 µM; actives 0.18% (n = 360,000); AID 493084
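TRHR-expressing cells loaded with fluo-8 calcium dye; 23 nL library compound pin-transferred, kinetic FDSS fluorescence (Ex 480/Em 530) recorded about 180 s for agonist-induced calcium release, before a 10 nM TRH EC20 addition for potentiator mode.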
D1 antagonist – blocks dopamine activation of the human D1 receptor; HEK293 TREx D1 cells, calcium flux, dopamine EC80; active compounds read low; activity change, negative = inhibition, % at 10 µM; actives 3.2% (n = 360,000); AID 504652; in the data active = activity change below about -30%
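Calcium flux readout: force-coupled, inducible Hek293 Trex D1 line, cells induced overnight at 30 C with tetracycline, dye-loaded 30–90 min at RT. Antagonism scored against EC80 dopamine challenge given 180 s after compound.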
A number is an active result; – = inactive; ? = inconclusive; · = not tested or not shown. Rule as the data show it, unless noted: active = activation above about 30%; inactive = the rest.

SMILES	TRHR enhancer	D1 ag	D1 potentiator	Epigenetic reg	TRHR ag	D1 antagonist
Cc1ccc(Cn2nnc3c(=O)n(CC(=O)OCc4ccccc4)cnc32)cc1	–	–	–	–	–	-33
CC(C)c1ccc(O)c(NC(=S)NC(=O)c2ccc3c(c2)OCO3)c1	–	–	–	·	–	-65.8
COc1ccc(-c2nc(CSc3nncn4c3cc3sccc34)c(C)o2)cc1OC	–	–	–	–	–	–
O=C(O)CC1S/C(=N/N=C/C=C/c2ccccc2)NC1=O (centres undefined)	–	–	–	–	–	–
C=CCn1c(SCC(=O)c2c(N)n(CCC)c(=O)n(C)c2=O)nnc1-c1ccncc1	–	–	–	–	–	-31.8
CC(C(=O)Nc1ccc([N+](=O)[O-])cc1)N1CCN(C/C=C/c2ccccc2)CC1 (centres undefined)	–	–	–	–	–	-45
OCC1(Cc2ccccc2F)CCCN(Cc2c(F)ccc(F)c2F)C1 (centres undefined)	30	–	–	·	–	–
COC(=O)c1cc(S(=O)(=O)N2CCCC(C)C2)cn1C (centres undefined)	–	–	–	·	–	–
CCc1nc2ccc(C(=O)NCCCN3CCN(c4ccccc4F)CC3)cc2nc1CC	–	–	–	·	–	-32
COc1cccc(C2C(=O)N(C3CCCCC3)CC(=O)N2Cc2ccc(Cl)cc2)c1 (centres undefined)	–	–	–	–	–	–
O=C(Nc1nc(Nc2cc(F)cc(F)c2)nc(NC2CCCC2)n1)OCc1ccccc1	–	–	–	·	–	–
O=c1oc2ccc3ccccc3c2cc1-c1nnc(Nc2cccc(F)c2)s1	–	–	–	–	–	–
Cc1ccc(C)c(N2CCN(S(=O)(=O)c3ccc4[nH]c5c(c4c3)CCCCC5)CC2)c1	–	–	–	–	–	–
CCc1c(-c2ccccc2)nc2nc(C)c(C)nn12	36.7	–	–	–	–	–
O=C(CN1CCSc2ccccc21)N1CCN(c2cccc(Cl)c2)CC1	–	–	–	–	–	–
COc1ccc(Br)cc1CN1CCCC(C(=O)N2CCCCC2)C1 (centres undefined)	–	–	–	–	–	–
CCCOc1cccc(C2c3c(-c4ccccc4O)n[nH]c3C(=O)N2Cc2ccco2)c1 (centres undefined)	–	–	–	–	–	–
COc1ccc(OCC(O)CN2C(=O)c3ccccc3C2=O)cc1 (centres undefined)	–	–	–	·	–	–
Oc1ccc(C[C@@H]2CNCCN2CCC23CC4CC(CC(C4)C2)C3)cc1	–	95.5	–	·	–	–
O=C(Cc1c[nH]c2ccccc12)N1CCN(S(=O)(=O)c2ccc(Cl)cc2)CC1	–	–	–	·	–	-36.2
Cc1cccc(NC(=O)C(C)N2C(=O)c3ccccc3S2(=O)=O)n1 (centres undefined)	–	–	–	·	–	–
Cc1cc(O)c(NC(=O)c2cc([N+](=O)[O-])ccc2Cl)cc1C	–	–	–	–	–	–
CCN(CC)C(=O)C1CCCN(c2ccccc2[N+](=O)[O-])C1 (centres undefined)	37	–	–	–	–	–
CCOc1ccc(CNS(=O)(=O)c2cc(CN3C(=O)c4cccnc4C3=O)ccc2OC)cc1	–	–	–	·	–	-54.0
COc1ccc(C2CC(c3ccc4ccccc4c3)=NN2C(=O)CN2C(=O)CCC2=O)cc1 (centres undefined)	–	–	–	–	–	-30
SMILES	TRHR enhancer	D1 ag	D1 potentiator	Epigenetic reg	TRHR ag	D1 antagonist
CCOC(=O)/C(C#N)=C\C=C1C=CN(C)C=C1	–	45	–	–	–	–
Cn1c(-c2c(N)n(CCc3ccccc3)c3nc4ccccc4nc23)nc2ccccc21	–	77	–	?	–	–
O=c1c2ccccc2[nH]c(=S)n1CCCN1CCN(c2ccccc2F)CC1	–	–	–	·	–	-74.7
COc1ccc(S(=O)(=O)c2c(Nc3cccc(C)c3C)sc(C(=O)c3ccccc3)c2N)cc1	–	37.9	–	–	–	–
O=C(COc1ccccc1)Nc1nnc2n1CCS2	–	–	–	–	–	–
Cc1cccc[n+]1CC(=O)N1c2ccccc2Sc2ccccc21	31	–	–	–	–	–
O=C(Nc1ccc2oc(-c3cccc4c(Br)cccc34)nc2c1)c1ccc(F)cc1	–	–	–	–	–	–
Cc1cccc(CNC(=O)c2ccc3nc(Cc4ccccc4)oc3c2)c1	–	31.0	–	–	–	-31.4
Cc1ccsc1C(=O)Nc1n[nH]c(C(F)(F)F)n1	–	–	–	–	–	–
CC(C)NC(=NCc1ccc(Cl)cc1Cl)Nc1ccccc1	–	46	–	·	–	–
CSC1=NSC2=NC(=O)/C(=C\c3coc4ccccc4c3=O)C(=N)N12	–	305.8	–	–	120.9	-47.6
CCn1cc(S(=O)(=O)c2ccc(C)cc2)c(=O)c2cc(F)c(N3CCCCCC3)cc21	–	–	–	–	–	–
Cc1cc2c(s1)Nc1ccccc1N=C2N1CCN(C)CC1	–	·	·	–	–	-89.1
COc1ccc(CCN2CCC(CNC(=O)c3cnn(-c4ccccc4)c3C3CCN(C(=O)OC(C)(C)C)CC3)CC2)cc1	–	38	–	–	–	–
CCOC(=O)c1nn(-c2ccccc2)c(=O)cc1OCC(=O)Nc1cc(C)ccc1OC	–	–	–	·	–	–
CCCCCn1c(CNC(=O)c2ccc(F)cc2)nc2ccccc21	–	–	–	–	–	–
C[C@@H]1CC[C@H]2[C@H](C)[C@H]3CC[C@H]4C5[C@@H](O)CC6=CC(=O)CC[C@]6(C)[C@H]5C[C@H]4C3C(=O)N2C1 (some centres undefined)	·	·	·	–	·	·
CCc1ccc(NC(=O)C2CCCN(S(=O)(=O)c3ccc4c(c3)oc(=O)n4C)C2)cc1 (centres undefined)	–	–	–	–	–	–
COc1ccc(S(=O)(=O)N2CCN(c3ccccc3F)CC2)cc1-c1noc(C)n1	–	–	–	1.1µM	74	-34
C/C(=N\O)c1ccc(Cl)c(Cl)c1	–	–	–	–	–	-49
CCOc1ccc(C(=O)c2oc3ccccc3c2NC(=O)Cc2coc3ccc(CC)cc23)cc1	–	–	–	–	–	–
Cc1ccc(NC(=O)CCNS(=O)(=O)c2ccccc2F)cc1S(=O)(=O)N1CCOCC1	–	–	–	·	–	-59
CCOC(=O)c1c(C)[nH]c(C(=O)COC(=O)/C=C/c2cccc(OC)c2OC)c1C	–	–	–	–	–	–
Cc1onc(-c2ccccc2)c1C(=O)NNC(=S)NC(=O)c1ccc(Cl)cc1Cl	–	308.0	–	–	35.1	–
COc1ccc(CN2CCC(C(=O)c3ccc(F)cc3)CC2)cc1	–	–	–	·	–	-45.6

Screens deposited in PubChem BioAssay by National Center for Advancing Translational Sciences (NCATS).
